Rows were chosen to be rich in hits. Some 18% of all compounds tested hit in one or more screens of this group.
DT40 TDP1 no CPT: qHTS for Inhibitors of human tyrosyl-DNA phosphodiesterase 1 (TDP1): qHTS in cells in absence of CPT; DT40 Tdp1-/- hTDP1 cells, no CPT, ATP luminescence, 48 h; Potency, µM (top dose mostly 46.2 µM), usual class: inhibitors; 15% of 420,000 active; further: nearly all actives have a fitted effect of over 55% in size
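DT40 Tdp1-/-;hTDP1 cells, no CPT (DMSO vehicle only), 400 cells/well; compounds pin-transferred; ≥48 hr, 37 °C; CellTiter-Glo 30 min RT dark, luminescence read.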
RORgamma inh: ROR gamma (mouse) transcription inhibition; Drosophila S2 Gal4-RORgamma UAS-luciferase reporter, 20 h; Potency, µM (top dose mostly 53.6 µM), most hits filed as inhibitors; 5.4% of 310,000 active; P51450; AID 2551; further: nearly all actives have a fitted effect of over 60% in size
Target sequence (P51450 whole entry, looked up, the tested form may be a part): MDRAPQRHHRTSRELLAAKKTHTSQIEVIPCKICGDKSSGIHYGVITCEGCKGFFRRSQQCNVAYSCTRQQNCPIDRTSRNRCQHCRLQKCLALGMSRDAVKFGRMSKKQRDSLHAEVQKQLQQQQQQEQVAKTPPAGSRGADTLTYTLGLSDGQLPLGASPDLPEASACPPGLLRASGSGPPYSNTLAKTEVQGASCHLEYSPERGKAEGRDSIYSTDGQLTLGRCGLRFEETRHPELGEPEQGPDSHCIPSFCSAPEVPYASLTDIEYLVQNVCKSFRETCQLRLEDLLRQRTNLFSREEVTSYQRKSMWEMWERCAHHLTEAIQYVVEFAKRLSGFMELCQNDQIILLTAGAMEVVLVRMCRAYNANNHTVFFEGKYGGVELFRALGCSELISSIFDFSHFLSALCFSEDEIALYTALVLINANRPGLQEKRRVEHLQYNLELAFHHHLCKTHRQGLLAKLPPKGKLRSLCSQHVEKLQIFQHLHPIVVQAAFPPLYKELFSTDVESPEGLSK
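Compounds are pin-transferred onto Drosophila Schneider cells expressing a copper-inducible Gal4–ROR gamma transactivation domain fusion. After 1 hr, copper sulfate is added to 700 uM final; luciferase is read 20 hr later.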
TDP1 cell CPT: growth inhibition of DT40 Tdp1-/-;hTDP1 cells with camptothecin (screen for TDP1 inhibitors); chicken DT40 Tdp1-/-;hTDP1 cells + 20 nM CPT, ATP luminescence, 48 h; Potency, µM (highest dose often 46.2 µM), usual class: inhibitors; 12% of 420,000 active; further: nearly all actives have a fitted effect of over 55% in size
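Cell growth measured by CellTiter-Glo luminescence after a minimum 48 h, 37 C compound exposure with 20 nM CPT in Tdp1-knockout DT40 cells stably expressing hTDP1, seeded 400/well; qHTS titration format.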
VP16 counter: Gal4-VP16 reporter inhibition counter-screen. Drosophila S2 Gal4-VP16 UAS-luciferase, luminescence, 20 h. 3.5% of 310,000 active. Potency, µM (doses to about 53.6 µM), hits mostly inhibitors;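 further: Gal4-VP16 expression switched on by copper sulfate through the metallothionein promoter; nearly all actives have a fitted effect of over 50% in size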
LDHA block: LDHA (human) enzyme inhibition | P00338 | purified LDHA, NADH/diaphorase-resazurin fluorescence; hits give low values | activity change, % (values are at about 110 or 230 µM) | 0.15% of 480,000 active | AID 1347041; in the data active means activity change below about -30%; inconclusive means mostly about -25% to -30%
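Remaining NADH was detected by diaphorase (0.133 mg/mL) converting 37 µM resazurin to fluorescent resorufin, read at 0 and 20 minutes. The preceding 5-minute room-temperature reaction used 2 nM LDHA, 0.2 mM sodium pyruvate and 0.06 mM NADH at pH 7.4.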
IL1B secr inh: blocks inflammasome-driven IL-1 beta release; THP-1 LPS/ATP IL-1B secretion, AlphaLISA, 16 h; hits give low values; activity change, % at 57.5 µM; AID 743279; 4.7% of 360,000 active; in the data active means activity change below about -50%; inconclusive means mostly about -30% to -49%
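THP-1 cells pretreated 1 hr with compounds (up to 57.5 uM final), then stimulated with LPS (250 ng/mL final) plus ATP (1.25 mM final); secreted IL-1B measured by AlphaLISA after 16 hr, decreased signal indicating inhibition.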
Hits are given with their value; . = inactive; ? = inconclusive; / = not tested or not shown; [ ] = dose if it differs, or a comment. Unless noted, the call rests on the fitted dose curve; in most records, active means well fitted curve in the direction sought with a large enough effect; inconclusive means small, poorly fitted or top-dose-only effect, or another doubt; inactive means no such curve, though single readings can be large; an effect the other way counts as inactive or inconclusive.

SMILES	DT40 TDP1 no CPT	RORgamma inh	TDP1 cell CPT	VP16 counter	LDHA block	IL1B secr inh
O=C(Nc1ccc(Cl)cc1)c1nc2ccccc2nc1N1CCCCC1	/	/	/	/	.	/
CCC1CCCCN1CCCNC(=O)c1cn(CC(C)C)c(=O)c2cc(OC)c(OC)cc12 (stereo unspecified)	1.84µM	.	.	.	.	?
COc1cccc(N2CCN(C(=O)c3cccc(NC(=O)c4nsc5ccccc45)c3)CC2)c1	20.6µM	/	?	/	.	/
Cc1ccc(/C=N/Nc2cn[nH]c(=O)n2)o1	.	?	.	.	.	.
CCCn1nc(C(=O)OCc2cccc(Cl)c2)c2ccccc2c1=O	/	/	/	/	.	/
Cc1cccc(N2CCN(S(=O)(=O)c3ccc4c(c3)CCCN4C(=O)C3CCC3)CC2)c1C	16µM	.	?	.	.	.
Cc1oc(-c2cccc(Cl)c2)nc1CN1CCC(C(=O)NCc2ccc(F)cc2)CC1	15µM	/	?	/	.	/
CCCc1ccc(/C=C2\C(=O)c3ccccc3C(O)=C2C(=O)OCC)cc1	/	11µM	/	?	/	/
O=C(NC(=S)N1CCN(C/C=C/c2ccccc2)CC1)c1ccc(F)cc1	?	0.28µM	?	0.63µM	.	.
CC(C)c1cc(=O)oc2cc(OCC(=O)NCCc3ccc(F)cc3)ccc12	/	/	/	/	.	/
OC(c1cccc(Cl)c1)c1ncc(-c2cccc3ccccc23)[nH]1 (stereo unspecified)	16.4µM	/	20.6µM	/	.	.
Clc1cccc(CNCCN2CCCC2)c1	/	/	/	/	.	/
CCNC(=S)N/N=C(\C)c1cc2ccccc2o1	?	3.55µM	?	7.94µM	.	-51.6
CC(=O)c1cccc(NS(=O)(=O)N2CCOCC2)c1	.	.	.	.	.	.
C[N+](C)(CC(=O)O)C[Si](C)(C)C	/	/	/	/	.	/
Clc1ccccc1-c1cnc2sc(NCc3ccc4c(c3)OCO4)nn12	14.6µM	/	?	/	.	.
COc1ccccc1-c1ccc([C@@H]2C[C@H]3[C@H](CON3C)CN2C(=O)c2ccco2)cc1	?	/	.	/	-32	.
C#CCn1c(=NC(=O)CN2C(=O)CCC2=O)sc2cccc(C)c21	?	.	.	.	.	.
CCCN1CCN(C(=O)Cn2c(-c3cccs3)cc3cc(F)ccc32)CC1	.	/	12µM	/	.	/
CCNC(=S)NNC(=O)c1csc2c1CCCC2	.	3.16µM	.	.	.	.
CCCOc1ccccc1N/C(N)=N/c1nc(C)cc(C)n1	?	.	?	?	.	.
COc1cc(NC(=O)CSc2nc(C3CC3)nc3ccccc23)cc(OC)c1	?	.	.	.	.	.
CN1CCN(S(=O)(=O)c2cccc(C(=O)Nc3ccccc3N3CCCCC3)c2)CC1	?	/	?	/	.	.
Oc1ccc2sc(-c3ccccc3O)c(-c3ccc(OCCN4CCCCC4)cc3)c2c1	?	/	20.6µM	/	.	.
O=[N+]([O-])c1cc(-c2ncccn2)c([N+](=O)[O-])s1	2.9µM	4µM	2.3µM	7.1µM	.	-86
SMILES	DT40 TDP1 no CPT	RORgamma inh	TDP1 cell CPT	VP16 counter	LDHA block	IL1B secr inh
COc1ccc(C(=O)NC(=S)NNC(=O)c2ccc3ccccc3n2)cc1	18µM	.	?	.	.	.
Cc1nn2c(C(F)(F)F)c3c(nc2c1-c1ccccc1)CCC3	.	.	.	.	.	.
CCOc1ccc(Nc2nc3ccccc3nc2NS(=O)(=O)c2cccs2)cc1	/	/	/	/	.	/
CC(NC(=O)Cn1nc(-c2ccc(F)cc2)oc1=O)c1ccc(Br)cc1 (stereo unspecified)	/	/	/	/	.	/
COc1ccc(CC2(CO)CCN(CC3=Cc4cc(Cl)ccc4OC3)CC2)cc1	6.5µM	.	13µM	.	.	-87
O=C(NCc1ccc(Cl)cc1)N1CCN(Cc2ccccc2)CC1	?	.	23.1µM	.	.	.
COc1c(CNC2CCN(Cc3ccccc3)CC2)c(C)nn1C	/	/	/	/	.	/
COc1ccc(-c2ccc(C(=O)Nc3ccc(OC)nc3)c3occc23)c(C)c1	15µM	/	0.37µM	/	.	.
CC(=O)c1cc2cccc(OC3(C)CCN(Cc4ccc5ccccc5c4)C3)c2o1 (stereo unspecified)	?	/	18.4µM	/	.	.
COc1ccc(N(C(=O)c2ccc(Cl)cc2)S(=O)(=O)c2ccc(C)cc2)cc1	23.1µM	/	?	/	.	/
CCC(C)n1c(SCc2ccccc2)nc2ccsc2c1=O (stereo unspecified)	21µM	?	?	.	.	.
COc1ccc([N+](=O)[O-])cc1NC(=O)C(C)Sc1nc(C)c(C)c(C)n1 (stereo unspecified)	23µM	.	?	.	.	.
Oc1ccc2ccccc2c1N=Nc1ccccc1F	?	.	.	.	.	.
COc1ccc(C(=O)/C=C/c2ccc(OCC#N)c(OC)c2)cc1	/	/	/	/	.	/
CC(=O)c1ccc(-c2cc(F)cc3c2OC(CNC(=O)c2ccc[n+]([O-])c2)C3)s1 (stereo unspecified)	.	/	.	/	/	/
C=CCn1c(SCC(=O)N2CCOCC2)nc(O)c(Cc2ccccc2)c1=O	13µM	.	?	.	.	.
O=C(NCC(c1ccco1)S(=O)(=O)c1cccs1)c1ccc(F)c(F)c1 (stereo unspecified)	16.4µM	/	13µM	/	.	/
Cc1ccc(-c2csc(Nc3ccccn3)n2)cc1	?	.[1.91 µM]	?	?	.	-77
COc1ccc2oc(-c3ccc(NC(=O)c4ccccc4C)cc3)nc2c1	/	/	/	/	.	/
O=C(Nc1cccc(Cl)c1)NC1CC2CCC(C1)N2Cc1cccs1 (stereo unspecified)	26µM	?	21µM	.	.	.
CCCCCCCCn1cnc2c(N)c(C)c(C)cc21	?	10µM	?	?	.	.
COc1cccc(NC(=O)CCCN(c2ccc(Cl)cc2)S(C)(=O)=O)c1	/	/	/	/	.	/
CCCc1nc2ccc(Cl)cn2c1Cc1ccccc1	4.1µM	/	6.5µM	/	.	.
CCCCNC(=S)N(C)/N=C/c1c(C)[nH]c2ccccc12	.	12.6µM	.	?	.	.
CC(C)C[C@@H](COCc1ccc(F)cc1)N1CCN(C(=O)c2cccc(C(F)(F)F)c2)CCC1=O	?	/	?	/	.	.
COc1ccc(CCNC(=S)Nc2cccc(C)c2)cc1	16.4µM	7.08µM	?	10µM	.	.
CNC(=O)c1ccc(CNCc2ccco2)cc1	/	/	/	/	.	/
